Source: PubChem BioAssay (NCATS)
Results filed as inconclusive are left out. Unmarked numbers belong to inactive results. Active and inactive are the calls of the source. The call rests on the fitted dose curve; in most records, active means well fitted curve in the direction sought with a large enough effect; inconclusive means small, poorly fitted or top-dose-only effect, or another doubt; inactive means no such curve, though single readings can be large; an effect the other way counts as inactive or inconclusive.

Molecular target: Ubiquitin carboxyl-terminal hydrolase 1 (Homo sapiens) (UniProt O94782)
Assay: Inhibitors of USP1/UAF1: Pilot qHTS (AID 504865); further: nearly all actives have a fitted effect of over 35% in size; further: potency means the concentration at half of the fitted maximal effect;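 on activity change, negative = inhibition: rhodamine fluorescence freed from ubiquitin-rhodamine substrate followed over time; top concentration of the series differs between compounds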
Conditions: purified USP1/UAF1, Ub-rhodamine cleavage fluorescence; series mostly up to 114 µM; activity change, negative = inhibition: at the top concentration
Procedure, shortened: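 USP1/UAF1 complex (1nM) preincubated with compound 15 min at room temperature, then Ub-Rho substrate (150nM final) added. Fluorescence read kinetically at 480/540 nm, 6 reads every 60 seconds. Buffer: 50mM HEPES pH 7.8, 0.5mM EDTA, 0.1 mg/ml BSA, 1mM TCEP, 0.01% Tween-20.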
On the % scale 0 is the no-effect control and ±100 the full control effect.

Sequence of Ubiquitin carboxyl-terminal hydrolase 1 (Homo sapiens) (O94782 whole entry, looked up): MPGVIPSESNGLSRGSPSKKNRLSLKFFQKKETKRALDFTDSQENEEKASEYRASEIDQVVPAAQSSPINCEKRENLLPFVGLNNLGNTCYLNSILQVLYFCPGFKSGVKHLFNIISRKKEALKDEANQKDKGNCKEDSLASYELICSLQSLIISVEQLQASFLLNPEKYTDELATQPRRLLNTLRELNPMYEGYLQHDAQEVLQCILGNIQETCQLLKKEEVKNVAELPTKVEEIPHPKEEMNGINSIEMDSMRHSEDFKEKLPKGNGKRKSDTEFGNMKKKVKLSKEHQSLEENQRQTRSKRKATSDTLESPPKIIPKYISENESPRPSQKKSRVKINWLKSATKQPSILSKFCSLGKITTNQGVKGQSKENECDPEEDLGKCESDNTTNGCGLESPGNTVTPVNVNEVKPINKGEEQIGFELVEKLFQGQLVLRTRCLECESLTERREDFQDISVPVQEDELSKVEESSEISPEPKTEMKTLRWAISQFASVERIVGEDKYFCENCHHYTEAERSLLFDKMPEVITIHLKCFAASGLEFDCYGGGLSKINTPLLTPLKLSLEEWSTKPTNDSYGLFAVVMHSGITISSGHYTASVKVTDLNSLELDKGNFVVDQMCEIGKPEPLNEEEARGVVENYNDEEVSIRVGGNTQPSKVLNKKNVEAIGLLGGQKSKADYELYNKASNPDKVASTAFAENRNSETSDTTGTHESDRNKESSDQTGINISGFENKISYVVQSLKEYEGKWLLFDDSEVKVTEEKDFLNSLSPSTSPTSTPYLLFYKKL

SMILES | Potency | activity change, negative = inhibition
NC/C=C\C(=O)O | inactive | –
N#CC(C#N)=C(N)/C(C#N)=C/c1ccc(O)cc1 | – | 1.02%
C=CC1(C)CC(=O)C2(O)C(C)(O1)C(OC(C)=O)C(O)C1C(C)(C)CCC(O)C12C (stereo not drawn) | – | 2.91%
Nc1ncnc2c1ncn2C1CCCC1 | – | -8.57%
Cc1nc2c(OCc3ccccc3)cccn2c1CC#N | – | -2.49%
Nc1ccc(N2C(=O)c3ccccc3C2=O)c(Cl)c1 | – | -13.7%
CCCCOc1cc(CC2CNC(=O)N2)ccc1OC (stereo not drawn) | – | -8.53%
O=[N+]([O-])c1cccc2cn[nH]c12 | – | -1.96%
NCCS(=O)O | – | 1.69%
Cn1ccnc1 | – | -9.8%
NC1C=CC=C(C(=O)O)C1 (stereo not drawn) | – | 0.448%
NCCNS(=O)(=O)c1cccc2c(Cl)cccc12 | inactive | –
Nc1ccc(-c2nc3ccc(-c4nc5ccc(N)cc5[nH]4)cc3[nH]2)cc1 | 50.1 µM (active) | –
Oc1cc2c(cc1O)C(c1ccccc1)CNCC2 (stereo not drawn) | – | -2.4%
O=C(O)C1CCNCC1 | – | -7.88%
CCN(CC)CCOC(=O)c1cc(Cl)c(N)cc1OC | – | -8.72%
CC1=C(C(=O)O)N2C(=O)[C@@H](NC(=O)C(N)C3=CCC=CC3)[C@H]2SC1 (stereo partly drawn) | – | -4.18%
CCCCS(=N)(=O)CC[C@H](N)C(=O)O (stereo partly drawn) | – | -9.94%
CSC(=N)N | inactive | –
O=C(O)C1CCCNC1 (stereo not drawn) | – | -8.04%
O=C1C2C=CC=CC2=NC(=S)N1CCN1CCC(=C(c2ccc(F)cc2)c2ccc(F)cc2)CC1 (stereo not drawn) | – | -8.08%
CC(=O)[C@H]1CCC2C3CC=C4C[C@@H](OS(=O)(=O)O)CC[C@]4(C)C3CC[C@@]21C (stereo partly drawn) | – | -4.26%
OC[C@H]1O[C@@H](n2cnc3cncnc32)[C@H](O)[C@@H]1O | inactive | –
O=c1ccn([C@@H]2O[C@H](COP(=O)(O)OP(=O)(O)O)[C@@H](O)[C@H]2O)c(=O)[nH]1 | – | 2.19%
OCC1NCC(O)C(O)C1O (stereo not drawn) | – | -3.05%
CSC(N)=NCCC[C@H](N)C(=O)O | – | -4.43%
CN1C2CCC1CC(OC(c1ccccc1)c1ccccc1)C2 (stereo not drawn) | inactive | –
COc1cc(CC(=O)O)ccc1O | – | -11.1%
COc1cc(N)c(Cl)cc1C(=O)OCCN1CCCCC1 | – | -8%
NCCCNCCCCNCCCN | – | -3.77%

Test system: not listed separately
Assay: qHTS for Inhibitors of ATXN expression: Validation of Cytotoxic Assay (AID 588349)
Conditions: cytotoxicity counter-screen for ATXN expression inhibitors, cell viability; series mostly up to 57.1 µM; activity change, negative = cytotoxicity: at the top concentration
Procedure, shortened: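 Read-out: ATP-based luminescence (CellTiter Glo) reflecting viability of HEK293 cells after 72 hr incubation at 37 degrees C with a concentration series of each compound.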

SMILES | activity change, negative = cytotoxicity
NC/C=C\C(=O)O | 2.06%
N#CC(C#N)=C(N)/C(C#N)=C/c1ccc(O)cc1 | -16.4%
C=CC1(C)CC(=O)C2(O)C(C)(O1)C(OC(C)=O)C(O)C1C(C)(C)CCC(O)C12C (stereo not drawn) | -6.96%
Nc1ncnc2c1ncn2C1CCCC1 | -11.3%
Cc1nc2c(OCc3ccccc3)cccn2c1CC#N | -0.826%
OC[C@H]1NC[C@@H](O)[C@@H]1O | -10.8%
O=C(O)c1ccccc1Nc1cccc(OCc2ccc3ccccc3n2)c1 | -5.71%
Nc1ccc(N2C(=O)c3ccccc3C2=O)c(Cl)c1 | -5.31%
CCCCOc1cc(CC2CNC(=O)N2)ccc1OC (stereo not drawn) | -7.19%
O=[N+]([O-])c1cccc2cn[nH]c12 | -2.67%
NCCS(=O)O | -16.5%
Cn1ccnc1 | -9%
NC1C=CC=C(C(=O)O)C1 (stereo not drawn) | 0.684%
NCCNS(=O)(=O)c1cccc2c(Cl)cccc12 | -9.74%
Nc1ccc(-c2nc3ccc(-c4nc5ccc(N)cc5[nH]4)cc3[nH]2)cc1 | -10.7%
Oc1cc2c(cc1O)C(c1ccccc1)CNCC2 (stereo not drawn) | -11.4%
O=C(O)C1CCNCC1 | -9.05%
CCN(CC)CCOC(=O)c1cc(Cl)c(N)cc1OC | -17.9%

SMILES | activity change, negative = cytotoxicity
CC1=C(C(=O)O)N2C(=O)[C@@H](NC(=O)C(N)C3=CCC=CC3)[C@H]2SC1 (stereo partly drawn) | -11.1%
CCCCS(=N)(=O)CC[C@H](N)C(=O)O (stereo partly drawn) | -6.38%
CSC(=N)N | -20.2%
O=C(O)C1CCCNC1 (stereo not drawn) | -2.89%
O=C1C2C=CC=CC2=NC(=S)N1CCN1CCC(=C(c2ccc(F)cc2)c2ccc(F)cc2)CC1 (stereo not drawn) | -9.29%
CC(=O)[C@H]1CCC2C3CC=C4C[C@@H](OS(=O)(=O)O)CC[C@]4(C)C3CC[C@@]21C (stereo partly drawn) | 5.6%
OC[C@H]1O[C@@H](n2cnc3cncnc32)[C@H](O)[C@@H]1O | -9.12%
NC1CCN(O)C1=O (stereo not drawn) | -1.62%
O=c1ccn([C@@H]2O[C@H](COP(=O)(O)OP(=O)(O)O)[C@@H](O)[C@H]2O)c(=O)[nH]1 | -13.1%
OCC1NCC(O)C(O)C1O (stereo not drawn) | -8.43%
COC(=O)C(N)Cc1ccc(Cl)cc1 (stereo not drawn) | -2.02%
CSC(N)=NCCC[C@H](N)C(=O)O | -1.8%
CN1C2CCC1CC(OC(c1ccccc1)c1ccccc1)C2 (stereo not drawn) | -22.7%
COc1cc(CC(=O)O)ccc1O | -3.21%
COc1cc(N)c(Cl)cc1C(=O)OCCN1CCCCC1 | -3.46%
NCCCNCCCCNCCCN | -7.63%
O=c1oc(Cl)c(Cl)c2ccccc12 | -14.1%
Cn1cc(C(=O)OCC2CCN(CCNS(C)(=O)=O)CC2)c2ccccc21 | -26.8%

Test system: not listed separately
Assay: qHTS for Inhibitors of ATXN expression: Validation (AID 588378); further: nearly all actives have a fitted effect of over 75% in size
Conditions: cell-based ATXN2 expression reporter assay, luminescence; series mostly up to 57.1 µM; activity change, negative = inhibition: at the top concentration
Procedure, shortened: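 Luminescence from an ATXN2-FFLuc reporter in HEK293 cells served as read-out after 24 h compound treatment at 37 degrees C; CellTiter-Fluor fluorescence was recorded first to assess viability.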

SMILES | activity change, negative = inhibition
NC/C=C\C(=O)O | 25%
N#CC(C#N)=C(N)/C(C#N)=C/c1ccc(O)cc1 | -9.42%
C=CC1(C)CC(=O)C2(O)C(C)(O1)C(OC(C)=O)C(O)C1C(C)(C)CCC(O)C12C (stereo not drawn) | 16.2%
Nc1ncnc2c1ncn2C1CCCC1 | 9.33%
Cc1nc2c(OCc3ccccc3)cccn2c1CC#N | 16.1%
OC[C@H]1NC[C@@H](O)[C@@H]1O | -2.87%
O=C(O)c1ccccc1Nc1cccc(OCc2ccc3ccccc3n2)c1 | 5.34%
Nc1ccc(N2C(=O)c3ccccc3C2=O)c(Cl)c1 | -5.76%
CCCCOc1cc(CC2CNC(=O)N2)ccc1OC (stereo not drawn) | -0.547%
O=[N+]([O-])c1cccc2cn[nH]c12 | -1.61%
NCCS(=O)O | -7.98%
Cn1ccnc1 | -9.53%
NC1C=CC=C(C(=O)O)C1 (stereo not drawn) | 11.5%
Nc1ccc(-c2nc3ccc(-c4nc5ccc(N)cc5[nH]4)cc3[nH]2)cc1 | -2.32%
O=C(O)C1CCNCC1 | -14%
CCN(CC)CCOC(=O)c1cc(Cl)c(N)cc1OC | -7.82%
CCCCS(=N)(=O)CC[C@H](N)C(=O)O (stereo partly drawn) | -8.66%
CSC(=N)N | -8.71%
CC(=O)[C@H]1CCC2C3CC=C4C[C@@H](OS(=O)(=O)O)CC[C@]4(C)C3CC[C@@]21C (stereo partly drawn) | 8.04%
OC[C@H]1O[C@@H](n2cnc3cncnc32)[C@H](O)[C@@H]1O | -7.69%
NC1CCN(O)C1=O (stereo not drawn) | -2.82%
O=c1ccn([C@@H]2O[C@H](COP(=O)(O)OP(=O)(O)O)[C@@H](O)[C@H]2O)c(=O)[nH]1 | -0.283%
COC(=O)C(N)Cc1ccc(Cl)cc1 (stereo not drawn) | -8.29%
CSC(N)=NCCC[C@H](N)C(=O)O | -0.837%
COc1cc(CC(=O)O)ccc1O | -0.723%
COc1cc(N)c(Cl)cc1C(=O)OCCN1CCCCC1 | 3.77%
NCCCNCCCCNCCCN | 2.48%
